From PubChem BioAssay

test: small-molecule microarray binders of probe aEGFR, primary screen, biochemical, biotinylated probe, 635/667 nm fluorescence (AID 1097); conditions: higher = more signal;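 also: probe is a biotinylated anti-EGFR antibody binding compounds printed on slides; score combines fluorescence near 667 nm and signal to noise of each spot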

SMILES	composite z-score
O=C(O)[C@]1(CCS(=O)(=O)c2ccccc2)N=C(c2ccc(OCCCO)cc2)O[C@@H]1c1ccccc1	0.0021
[N-]=[N+]=NCc1ccccc1C[C@]1(C(=O)NCCN2CCOCC2)COC(c2ccc(OCCCO)cc2)=N1	-0.0351
CC(C)C[C@@H]1NC(=O)[C@@H]2C[C@H](C(=O)NCc3ccc(F)cc3)[C@H](c3ccc(O)cc3)N2C1=O	-0.178
C=CCNC(=O)[C@H]1[C@@H]2C(=O)O[C@@H](c3ccccc3)[C@@H](c3ccccc3)N2[C@@H](c2ccc(O)cc2)[C@]12C(=O)N(C(=O)OCCOC)c1ccc(C#CC3(O)CCCCCC3)cc12	0.0638
COCCOC(=O)N1C(=O)[C@@]2(c3cc(C#CCC(C(=O)OC)C(=O)OC)ccc31)[C@H](C(=O)N1CCCCCCC1)[C@H]1C(=O)O[C@H](c3ccccc3)[C@H](c3ccccc3)N1[C@@H]2c1ccc(O)cc1	0.456
O=[N+]([O-])c1ccc(C[n+]2ccc(-c3ccc(CO)cc3)cc2)o1	-0.0703
CN1C(=O)C2C=CC(C(O)COCc3ccccc3)N(Nc3ccccc3)C2C1=O (stereo not given)	-0.0232
COC(=O)[C@@]1(Cc2ccc(OC)cc2)[C@H]2c3cc(C(=O)N4CCCC4)n(CCc4ccc(O)c(OC)c4)c3C[C@H]2CN1C(=O)c1ccccc1	0.0055
C=C(CCCC)/C(=C/C[C@H](OC(=O)c1ccncc1)c1ccc(CO)o1)c1cc(C(=O)OC)ccc1OC	-0.0056
C[C@@H]1ON(c2ccccc2)[C@H](c2ccccc2)[C@H]1C(=O)N1C(=O)OC[C@H]1Cc1ccccc1	-0.0549
